TDP1 cell noCPT = qHTS for Inhibitors of human tyrosyl-DNA phosphodiesterase 1 (TDP1): qHTS in cells in absence of CPT; DT40 Tdp1-/- hTDP1 cells, no CPT, ATP luminescence, 48 h; Potency, µM (highest dose often 46.2 µM), usual class: inhibitors; hit rate 15% among 420,000; AID 686978, 2013; also: nearly all actives have a fitted effect of over 55% in size
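No-CPT arm: Tdp1-/-;hTDP1 DT40 cells (400/well) plus compounds, incubated ≥48 hr at 37 °C. Readout CellTiter-Glo luminescence.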
HT1080 IDH1KD tx = kills HT-1080 cells with IDH1 knockdown | HT-1080 IDH1 knockdown viability, ATP luminescence, 48 h | Potency, µM (doses to about 46.1 µM), most hits filed as cytotoxic | hit rate 2% among 360,000 | AID 686971
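CellTiter-Glo luminescence after 48 h compound exposure at 37 degrees C of IDH1-knockdown HT-1080 cells in 5% FBS RPMI. %Activity scaled between DMSO wells and cell-free media wells, with curves fitted and assigned curve classes.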
HT1080NT lethal = kills 2HG-producing HT-1080-NT fibrosarcoma cells; HT-1080-NT fibrosarcoma viability, CellTiter-Glo ATP luminescence, 48 h; Potency, µM (doses to about 46.1 µM), usual class: cytotoxic; hit rate 1.6% among 360,000;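 also: NT is the 2HG producing partner of a matched IDH1 knockdown line; nearly all actives have a fitted effect of over 55% in size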
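Fibrosarcoma NT cells, 750 per well in 5% FBS RPMI, were exposed to compound for 48 hours. Viability: CellTiter-Glo luminescence.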
IL1B secr inh = inhibitors of inflammasome signaling (IL-1 beta secretion). THP-1 LPS/ATP IL-1B secretion, AlphaLISA, 16 h; active compounds read low. activity change, % at 57.5 µM. hit rate 4.7% among 360,000; in the data active = activity change below about -50%; inconclusive = mostly about -30% to -49%
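Secreted IL-1B measured by AlphaLISA bead assay after 16 h compound exposure of THP-1 cells; compounds (final up to 57.5 uM) added 1 h before LPS (250 ng/mL) and ATP (1.25 mM) stimulation; lower signal means less secretion.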
ALOX12 inh = ALOX12 (human) lipoxygenase inhibition. hit rate 1.1% among 580,000. P18054. purified 12hLO, xylenol orange hydroperoxide absorbance. Potency, µM (doses to about 108 µM), hits mostly inhibitors
Target sequence (P18054 whole entry, looked up): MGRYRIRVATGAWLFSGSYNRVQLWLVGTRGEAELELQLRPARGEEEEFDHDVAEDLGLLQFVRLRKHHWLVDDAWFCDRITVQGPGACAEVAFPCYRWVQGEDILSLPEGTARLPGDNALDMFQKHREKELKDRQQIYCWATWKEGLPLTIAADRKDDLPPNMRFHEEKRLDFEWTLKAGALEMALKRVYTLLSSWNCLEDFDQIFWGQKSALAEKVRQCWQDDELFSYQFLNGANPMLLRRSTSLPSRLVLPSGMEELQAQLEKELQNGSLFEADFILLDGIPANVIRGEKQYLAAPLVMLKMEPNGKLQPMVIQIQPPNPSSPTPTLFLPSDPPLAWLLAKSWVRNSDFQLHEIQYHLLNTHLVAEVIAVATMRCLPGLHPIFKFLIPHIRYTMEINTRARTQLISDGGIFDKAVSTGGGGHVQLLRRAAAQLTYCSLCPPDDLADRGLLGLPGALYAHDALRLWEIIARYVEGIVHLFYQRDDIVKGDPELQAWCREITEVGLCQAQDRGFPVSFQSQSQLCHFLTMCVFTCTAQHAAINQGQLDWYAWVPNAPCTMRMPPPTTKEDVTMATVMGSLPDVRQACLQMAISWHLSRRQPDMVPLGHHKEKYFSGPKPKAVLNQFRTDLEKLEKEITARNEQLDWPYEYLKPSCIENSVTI
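Hydroperoxide product was detected by ferrous iron/xylenol orange as the 573 to 405 nm absorbance ratio. Arachidonic acid at 40 uM (final) was turned over for 30 min at room temperature by 150 nM human 12hLO, pH 7.0 Hepes buffer, after 15 min compound preincubation.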
TDP1 cell CPT = growth inhibition of DT40 Tdp1-/-;hTDP1 cells with camptothecin (screen for TDP1 inhibitors); chicken DT40 Tdp1-/-;hTDP1 cells + 20 nM CPT, ATP luminescence, 48 h; Potency, µM (titrated, usually from 46.2 µM), actives largely listed as inhibitors; hit rate 12% among 420,000; AID 686979; also: nearly all actives have a fitted effect of over 55% in size
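Cell growth measured by CellTiter-Glo luminescence after a minimum 48 h, 37 C compound exposure with 20 nM CPT in Tdp1-knockout DT40 cells stably expressing hTDP1, seeded 400/well; qHTS titration format.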
Numbers stand for hits; . = inactive; ? = inconclusive; / = not tested or not shown; [ ] = remark or other dose. This is one part of a sample in which hits are shown more often than they occur. Unless noted, calls follow the shape of the dose curve; as a rule, active = well fitted curve in the direction sought with a large enough effect; inconclusive = small, poorly fitted or top-dose-only effect, or another doubt; inactive = no such curve, though single readings can be large; an effect the other way counts as inactive or inconclusive.

SMILES	TDP1 cell noCPT	HT1080 IDH1KD tx	HT1080NT lethal	IL1B secr inh	ALOX12 inh	TDP1 cell CPT
Cc1cc(C(=O)Nc2cccnc2)no1	?	.	.	.	.	?
Cc1cccc(-c2ocnc2C(=O)Nc2ccccc2NC(=O)c2ccccn2)c1	0.291µM	?	18.4µM	?	.	0.92µM
CC(=O)N1CCC(C(=O)Nc2cc(F)ccc2F)CC1	/	/	/	/	.	/
N#C/C(=C\c1ccc[nH]1)C(=O)NC1CC1	.	?	.	.	.	.
Cc1onc(-c2c(Cl)cccc2Cl)c1C(=O)N1CCCc2ccccc21	21µM	.	.	.	.	21µM
CCN(CC)CCNC(=O)c1n[nH]c(=O)c2ccccc12	/	/	/	/	.	/
CC(=O)Nc1ccc(S(=O)(=O)N[C@H]2CO[C@H]3[C@@H]2OC[C@@H]3n2nnnc2-c2ccc3c(c2)OCO3)cc1	/	/	/	/	.	/
O=C(Nc1cccc(S(=O)(=O)N2CCCCC2)c1)[C@@H]1CCCN1S(=O)(=O)c1ccccc1C(F)(F)F	23µM	.	.	?	.	?
O=C(CSc1nc2cc(Cl)ccc2s1)Nc1cccc(S(=O)(=O)N2CCOCC2)c1	20.6µM	.	.	.	.	?
CC(=O)N1c2ccc(S(=O)(=O)NCCC(=O)Nc3ccc(C)c(F)c3)cc2CC1C (stereo not drawn)	21µM	.	.	.	.	?
COCCNc1nc2c(c(=O)n(C)c(=O)n2C)n1CCCc1ccccc1	10.3µM	.	.	.	.	14.6µM
Cc1nn(-c2ccccc2)c(C)c1CN(C)S(=O)(=O)c1c(Cl)cccc1Cl	/	/	/	/	.	/
COc1ccc2[nH]cc(CCNc3ccnc(-c4ccccc4Cl)n3)c2c1	11.6µM	/	/	/	.	?
Fc1ccc(NC(=S)NN=Cc2ccccc2Cl)cc1	3.3µM	.	.	.	50µM	2.3µM
COc1ccc(CONS(=O)(=O)c2ccc(NC(C)=O)cc2)cc1Cl	?	.	.	.	.	20.6µM
COc1ccc(-c2ccc3ncc(Nc4ccccc4C)n3n2)cn1	/	/	/	/	.	/
O=C(NC(=S)N1CCN(c2ccc(Cl)cc2[N+](=O)[O-])CC1)c1ccco1	?	.	.	.	.	?
COc1ccc(C(=O)COc2ccc(C)cc2NC(C)=O)cc1	21µM	.	.	.	.	?
COc1ccc(C(=O)N2CCC3(CC2)CCC(O)(CN(C)C)CC3)cc1	/	/	/	/	.	/
CCCCSc1nc2sc3c(c2c(=O)n1-c1ccccc1)CCN(C)C3	7.3µM	.	.	.	?	9.2µM
N#Cc1ccc(-c2ccccc2)nc1SCC(=O)Nc1cccc(Cl)c1	/	/	/	/	.	/
O=C(COc1ccccc1)NNc1c2ccccc2nc2ccccc12	13µM	?	.	.	.	?
O=C(c1ccco1)N1C[C@@H](CO)[C@H](c2ccncc2)C1	/	/	/	/	.	/
Cc1ccc(C)c(CNC(=O)c2sc3ncnc(N(C)C4CCCCC4)c3c2C)c1	?	/	/	/	.	23µM
Cc1ccc(NC(=O)CSCc2ccco2)cc1	.	.	.	.	.	.
SMILES	TDP1 cell noCPT	HT1080 IDH1KD tx	HT1080NT lethal	IL1B secr inh	ALOX12 inh	TDP1 cell CPT
O=C(Nc1ccccc1)Nc1nc(-c2ccc(Cl)cc2)cs1	?	?	.	.	.	?
COc1ccccc1N1CCN(C(=O)c2ccc3ncsc3c2)CC1	2.3µM	8.2µM	12µM	.	.	6.5µM
COc1cc2c(C)nc3c(cnn3-c3ccccc3)c2cc1OC	.	.	?	.	.	.
Cc1nc2cc(NC(=O)COc3ccc(C#N)cc3)ccc2o1	/	/	/	/	.	/
CC(Oc1ccc(Cl)cc1Cl)c1nc(-c2ccc(NC(=O)c3ccco3)cc2)no1 (stereo not drawn)	16µM	.	.	.	.	23µM
Cc1ccc(-n2nc(N3CCCN(S(=O)(=O)c4cccc5nsnc45)CC3)ccc2=O)cc1	/	/	/	/	.	/
Cc1nc2[nH]c(=S)[nH]c2cc1Br	.	.[9.24 µM]	.	.	13µM	.
O=C(Cn1cc(SCc2c(F)cccc2Cl)c2ccccc21)N1CCCCCC1	?	/	/	/	.	23µM
Clc1ccc(CSc2ncnc3nc[nH]c23)cc1	23.1µM	?	.	.	.	?
Cc1cccc(C(=O)NC(Nc2cccc(C(F)(F)F)c2)C(Cl)(Cl)Cl)c1 (stereo not drawn)	/	/	/	/	.	/
CCCn1nccc1S(=O)(=O)N1CCc2nc(-c3ccccc3)[nH]c2C1	/	/	/	/	.	/
CC(C)C(=O)N1CCCN(S(C)(=O)=O)c2ccccc21	/	/	/	/	.	/
COCC(=O)N1CCc2nc(C)nc(-c3ccc(OC)cc3)c2C1	/	/	/	/	.	/
Nc1nc(Sc2ccc([N+](=O)[O-])cc2[N+](=O)[O-])n[nH]1	?	.	.	.	.	?
Cn1cc(/C(Cc2ccccc2)=N\O)c2ccccc21	16µM	.	.	.	.	23µM
CCCCCCCCN1[C@@H](CC(C)=O)c2cc(C(F)(F)F)ccc2S1(=O)=O	13µM	.	.	.	.	?
COc1ccc(S(=O)(=O)NCc2ccccn2)cc1NC(=O)c1ccccc1F	2.59µM	5.8µM	4.61µM	.	.	2.31µM
COc1ccc(S(=O)(=O)N(CC(=O)NC2CC3CCC2C3)c2ccccc2OC)cc1 (stereo not drawn)	?	.	.	.	.	?
Cn1nccc1CN1CCC2(C1)C(=O)N(CCc1ccccc1)c1ccccc12 (stereo not drawn)	/	/	/	/	.	/
COc1ccc(Cl)cc1NC(=O)CN(C)CC(=O)Nc1ccccc1C(F)(F)F	.	.	.	.	.	.
CCCCc1ccc(-n2nnnc2SCC(=O)Nc2cc(OC)c([N+](=O)[O-])cc2C)cc1	18µM	.	.	.	.	?
C/C(=N\Nc1cccc(Cl)c1)c1ccc(-n2ccnc2)cc1	16µM	.	.	?	?	?
COCCNC(=O)CSCc1nc(-c2ccc(C)cc2)oc1C	/	/	/	/	.	/
CCN1C(=NCc2ccco2)N[C@@H](c2cccc(C(F)(F)F)c2)C(C(=O)OC)=C1C	?	.	.	.	.	16µM

From PubChem
